# Source: PubChem BioAssay (NCATS)
# Values joined by “and” are separate entries in the source; they are usually repeats but may differ in a detail not shown here. Identical values can stand only once. Values without a mark were called inactive. Results filed as inconclusive are left out. Active and inactive are the calls of the source. Unless noted, the call rests on the fitted dose curve; in most records, active means well fitted curve in either direction with a large enough effect (not every such curve was filed as active); inconclusive means small, poorly fitted or top-dose-only effect, or another doubt; inactive means flat fitted curve, though single readings scatter.
# Columns and labels:
# [1] = AP1 Signaling Pathway (AID 357); conditions: ME-180 AP-1-bla reporter, EGF-induced, beta-lactamase ratio, 5 h;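 further: ME-180 reporter cells stimulated with EGF at its EC50 level; on the % scale 0 is the no-effect control and ±100 the full control effect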
# In short: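 A ratiometric CCF4 readout (405 nm excitation; 460 and 530 nm emission) quantified AP-1-driven beta-lactamase in ME-180 cells after 5 h with compound and EC50 EGF; AC50 values were derived for activators and inhibitors.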
# [2] = target: Cytochrome P450 1A2 (Homo sapiens) (UniProt P05177); assay: p450-cyp1a2 (AID 410; calls by dose curve; further: potency means the concentration at half of the fitted maximal effect;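 on activity change, negative = inhibition: -100% = full effect of reference inhibitor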); conditions: recombinant CYP1A2, luciferin-ME demethylation, luminescence; series mostly up to 25.6 µM
# In short: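 Inhibition was calculated relative to 57 uM furafylline (full inhibition). The reaction used human CYP1A2 at 20nM with Luciferin-ME at its Km, 100uM, driven by an NADPH-regenerating system for 60 min at room temperature.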
# [3] = Cell Viability - BJ (AID 421; calls by dose curve;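 further: potency means the concentration at half of the fitted maximal effect; cells exposed to compound for 40 hours at 37 °C before readout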); conditions: BJ fibroblast viability, qHTS
# In short: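 Quantitative HTS: ATP depletion in BJ cells after 40 hr compound exposure in complete culture medium, detected with CellTiter-Glo; AC50 from standard Hill fits.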
# [4] = Cell Viability - Jurkat (AID 426;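 active means dose-dependent loss of cell ATP signal giving a full or clear fitted curve, ranked by lower potency value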; further: potency means the concentration at half of the fitted maximal effect); conditions: qHTS
# In short: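 Seed 5000 Jurkat E6-1 cells/well; add compound; incubate 40 hr at 37 °C; add CellTiter-Glo; wait 20 min at room temperature; read luminescence. Fit concentration-response with Hill equation for AC50.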
# [5] = Cell Viability - Hek293 (AID 427;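 active means compounds whose dose-response curve shows a full or clear partial loss of cell viability, called from curve shape rather than a numeric limit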;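 further: potency means the concentration at half of the fitted maximal effect; cells exposed to compound for 40 hours at 37 °C before reading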); conditions: qHTS
# In short: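 AC50 values derive from Hill-modelled concentration-response of ATP-based luminescence, normalized between DMSO-only and 100 uM tamoxifen controls. Cells were exposed in complete culture medium for 40 hr at 37 °C before detection.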
# [6] = Cell Viability - HepG2 (AID 433; calls by dose curve;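 further: potency means the concentration at half of the fitted maximal effect; potency for ATP loss meaning cytotoxicity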); conditions: qHTS
# In short: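 In this qHTS format, a 40 h, 37 °C compound incubation of HepG2 cells in complete medium precedes a 20 min CellTiter-Glo step at room temperature. Tamoxifen and doxorubicin serve as positive controls; Hill-equation fits yield AC50.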
# [7] = Cell Viability - MRC5 (AID 434; calls by dose curve;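 further: potency means the concentration at half of the fitted maximal effect; potency reflects cytotoxicity seen as loss of intracellular ATP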); conditions: MRC5 lung fibroblast viability, qHTS
# In short: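 qHTS cytotoxicity in human lung fibroblast MRC5 cells; 40 hr treatment, 37 °C; cellular ATP by luciferase luminescence; DMSO = 0%, 100 uM tamoxifen = 100% inhibition; Hill-fit AC50.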
# [8] = Cell Viability - SK-N-SH (AID 435; calls by dose curve;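 further: potency means the concentration at half of the fitted maximal effect; compound exposure lasted 40 h at 37 °C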); conditions: SK-N-SH neuroblastoma cell viability qHTS
# In short: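 Human neuroblastoma line, 40 h exposure at 37 °C, ATP quantified via luciferase luminescence; DMSO and 100 uM tamoxifen define 0 and 100% inhibition for AC50 fitting.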
# [9] = NFAT Signaling Pathway (AID 444); conditions: Jurkat NFAT-bla M1, carbachol, beta-lactamase ratio, 5 h;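 further: carbachol stimulus at about its EC50 of 1 µM final; on the % scale 0 is the no-effect control and ±100 the full control effect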
# In short: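 Read-out: CCF4 FRET ratio (460 nm/530 nm) after 1 h RT dye loading, used for %activity and AC50 from titration series. Cells: Jurkat NFAT-β-lactamase/M1 line, treated with compound plus 1 uM carbachol for 5 h, 37 °C.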
# [10] = target: Mitogen-activated protein kinase 10 (Mus musculus) (UniProt Q61831); assay: JNK3 AlphaScreen Assay (AID 530); conditions: JNK3 lysate, c-Jun phosphorylation; series mostly up to 25.6 µM;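 further: kinase came from lysate of stimulated human HepG2 cells; signal reports phosphorylation of biotinylated GST-cJun 1-79 at Ser73 with 10 µM ATP; on the % scale 0 is the no-effect control and ±100 the full control effect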
# In short: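 Room-temperature AlphaScreen kinase assay; pre-activated HepG2 lysate as JNK3 source, biotin-GST-cJun(1-79) substrate, 10 uM ATP, compound 15 min preincubation.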
# [11] = Cell Viability - N2a (AID 540; active means well fitted curve in the direction sought with a large enough effect; an effect the other way counts as inactive or inconclusive; further: nearly all actives have a fitted effect of over 45% in size; further: potency means the concentration at half of the fitted maximal effect;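 on activity change, negative = cytotoxicity: plate controls were DMSO alone for no effect and tamoxifen control for full effect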); conditions: N2a mouse neuroblastoma cell viability; activity change, negative = cytotoxicity: at 92.2 µM (top of the series)
# In short: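 First, 1500 N2a cells per well incubate 5 hr at 37 °C; next, compounds are added and incubated 40 hr at 37 °C; finally CellTiter-Glo is added and luminescence read after 20 min, with AC50 derived by Hill modeling.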
# [12] = Cell Viability - NIH 3T3 (AID 541; active means well fitted curve in the direction sought with a large enough effect; an effect the other way counts as inactive or inconclusive;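 further: plate controls were DMSO alone for no effect and tamoxifen positive control for full effect; nearly all actives have a fitted effect of over 25% in size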); conditions: NIH 3T3 cell viability, qHTS; activity change, negative = cytotoxicity: at 92.2 µM (top of the series)
# In short: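 AC50 values reflect concentration-dependent loss of intracellular ATP in NIH 3T3 cells after 40 hr treatment in complete culture medium, quantified by luciferase-based luminescence.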
# [13] = Cell Viability - HUV-EC-C (AID 542; active means well fitted curve in the direction sought with a large enough effect; an effect the other way counts as inactive or inconclusive; further: nearly all actives have a fitted effect of over 35% in size; further: potency means the concentration at half of the fitted maximal effect); conditions: HUV-EC-C endothelial cell viability, qHTS; series mostly up to 92.2 µM
# In short: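 Decrease in cellular ATP, quantified by luciferase luminescence, reflects toxicity in normal human vascular endothelial HUV-EC-C cells given compound for 40 hr in complete culture medium. Values are AC50s from concentration-response curves.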
# [14] = Cell Viability - H-4-II-E (AID 543; active means well fitted curve in the direction sought with a large enough effect; an effect the other way counts as inactive or inconclusive; further: on the % scale 0 is the no-effect control and ±100 the full control effect; nearly all actives have a fitted effect of over 35% in size); conditions: H-4-II-E rat hepatoma viability; series mostly up to 92.2 µM
# In short: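 Here, cytotoxicity is measured in the rat hepatoma line H-4-II-E as loss of intracellular ATP after 40 hr compound treatment, detected by luciferase luminescence.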
# [15] = Cell Viability - SH-SY5Y (AID 544; active means well fitted curve in the direction sought with a large enough effect; an effect the other way counts as inactive or inconclusive;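 further: 0% = DMSO alone and -100% = 100 µM tamoxifen; nearly all actives have a fitted effect of over 55% in size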); conditions: SH-SY5Y neuroblastoma cell viability; viability change, negative = cytotoxic: at 92.2 µM (top of the series)
# In short: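 Cytotoxicity is scored as a concentration-dependent fall in intracellular ATP in human SH-SY5Y cells treated 40 hr in complete culture medium. Potency is expressed as AC50 from a Hill equation fit.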
# [16] = Cell Viability - Renal Proximal Tubule (AID 545; active means well fitted curve in the direction sought with a large enough effect; an effect the other way counts as inactive or inconclusive;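 further: 0% = DMSO only and -100% = 100 µM tamoxifen; nearly all actives have a fitted effect of over 40% in size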); conditions: renal proximal tubule cells viability, primary cells of rat origin; activity change, negative = cytotoxicity: at 91.7 µM (top of the series)
# In short: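 In this qHTS format, normal rat kidney-derived proximal tubule cells in complete culture medium receive compound titrations, then sit 40 hours at 37 °C before luciferase-based ATP quantitation; potency is reported as AC50 from concentration-response curves.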
# [17] = Stat Signaling Pathway (AID 446); conditions: ME-180 (cervical carcinoma) SIE beta-lactamase reporter, IL-6 stimulated, 5 h;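 further: ME-180 cervical cancer cells given 40 pM IL-6 alongside compound; SIE-controlled beta-lactamase reporter measured as 460/530 nm FRET emission ratio; on the % scale 0 is the no-effect control and ±100 the full control effect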
# In short: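 IL-6/STAT signaling read in ME-180 cells via an SIE beta-lactamase reporter. Stimulus was 40 pM IL-6 (its AC50) for 5 hrs, so both activation and inhibition register.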
# [18] = target: Glucocorticoid receptor (Homo sapiens) (UniProt P04150); assay: GR-GFP Redistribution (AID 450;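 active means compounds whose dose series gives a full or clear partial fitted curve of increased nuclear translocation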; further: potency means the concentration at half of the fitted maximal effect); conditions: U2OS GR-GFP nuclear translocation, laser cytometry, 2 h
# [19] = target: Glucocorticoid receptor (Homo sapiens) (UniProt P04150); assay: GR-EFC Redistribution (AID 451; calls by dose curve; further: potency means the concentration at half of the fitted maximal effect); conditions: CHO-K1 GR-EFC translocation, beta-gal luminescence, 2 h
# In short: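 Translocation of GR-ED fusion to nuclear EA restores b-gal, read by luminescence after 1 h room-temperature detection. Engineered CHO-K1 biosensor cells, 1,000/well, exposed 2 h at 37 C to titrations up to 46 uM final.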
# Glucocorticoid receptor (Homo sapiens), sequence (P04150 whole entry, looked up, the tested form may be a part): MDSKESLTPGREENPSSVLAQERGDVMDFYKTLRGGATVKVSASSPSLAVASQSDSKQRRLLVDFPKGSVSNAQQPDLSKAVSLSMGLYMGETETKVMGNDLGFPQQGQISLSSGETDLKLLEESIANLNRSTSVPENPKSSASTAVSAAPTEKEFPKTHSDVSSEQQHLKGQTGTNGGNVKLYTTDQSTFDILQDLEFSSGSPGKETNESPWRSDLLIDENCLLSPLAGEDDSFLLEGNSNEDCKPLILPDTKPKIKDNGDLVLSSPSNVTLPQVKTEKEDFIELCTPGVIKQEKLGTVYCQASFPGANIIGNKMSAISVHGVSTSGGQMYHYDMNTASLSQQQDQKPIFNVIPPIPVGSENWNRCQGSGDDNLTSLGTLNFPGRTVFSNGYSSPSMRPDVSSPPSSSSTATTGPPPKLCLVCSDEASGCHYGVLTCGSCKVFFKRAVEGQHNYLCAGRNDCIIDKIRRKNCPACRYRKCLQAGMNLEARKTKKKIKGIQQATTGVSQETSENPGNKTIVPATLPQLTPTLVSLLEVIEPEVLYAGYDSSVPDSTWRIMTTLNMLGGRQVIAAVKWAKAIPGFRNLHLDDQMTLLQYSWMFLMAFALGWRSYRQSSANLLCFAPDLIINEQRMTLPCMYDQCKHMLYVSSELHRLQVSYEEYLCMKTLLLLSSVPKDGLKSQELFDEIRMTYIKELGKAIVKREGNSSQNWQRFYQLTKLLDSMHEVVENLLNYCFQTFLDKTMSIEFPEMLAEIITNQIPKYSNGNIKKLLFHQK
# Cytochrome P450 1A2 (Homo sapiens), sequence (P05177 whole entry, looked up): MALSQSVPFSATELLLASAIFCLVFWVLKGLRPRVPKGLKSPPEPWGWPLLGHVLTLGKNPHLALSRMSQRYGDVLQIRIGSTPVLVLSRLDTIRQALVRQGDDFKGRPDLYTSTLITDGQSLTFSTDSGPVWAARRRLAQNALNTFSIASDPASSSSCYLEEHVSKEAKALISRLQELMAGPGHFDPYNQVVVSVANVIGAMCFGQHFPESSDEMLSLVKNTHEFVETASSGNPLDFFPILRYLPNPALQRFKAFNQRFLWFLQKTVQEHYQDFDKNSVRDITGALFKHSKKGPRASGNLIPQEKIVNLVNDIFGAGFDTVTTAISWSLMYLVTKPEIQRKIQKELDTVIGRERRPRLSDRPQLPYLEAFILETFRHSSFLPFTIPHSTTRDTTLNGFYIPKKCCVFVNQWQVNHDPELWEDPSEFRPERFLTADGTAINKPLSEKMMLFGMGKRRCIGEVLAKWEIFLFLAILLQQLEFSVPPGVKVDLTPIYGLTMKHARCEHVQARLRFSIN
compound,measurement,setting,value
CC(=O)Oc1ccc(C(c2ccc(OC(C)=O)cc2)c2ccccn2)cc1,"activity change, negative = inhibition",[1]; at 17.2 µM (top of the series),-26.3% and -21%
same,Potency,[2],inactive
same,Potency,[3],> 92 µM
same,Potency,[4],> 92 µM
same,Potency,[5],> 92 µM
same,Potency,[6],> 92 µM
same,Potency,[7],> 92 µM
same,Potency,[8],> 92 µM
same,"activity change, negative = inhibition",[9]; at 17.2 µM (top of the series),7.84% and -13.9%
same,outcome,[10],inactive
same,Potency,[11],inactive
same,Potency,[12],inactive
same,Potency,[13],inactive
same,Potency,[14],inactive
same,Potency,[15],inactive
same,"activity change, negative = cytotoxicity",[16],-2.53%
C[N+]1(CCCCC[N+]2(C)CCCC2)CCCC1,"activity change, negative = inhibition",[1]; at 17.2 µM (top of the series),5.75%
same,"activity change, negative = inhibition",[1]; at 38 µM (top of the series),7.2%
same,"activity change, negative = inhibition",[9]; at 17.2 µM (top of the series),-12.7%
same,"activity change, negative = inhibition",[9]; at 38 µM (top of the series),-8.15%
same,"activity, negative = inhibition",[17]; at 17.2 µM (top of the series),14.2%
same,"activity, negative = inhibition",[17]; at 38 µM (top of the series),0.841%
same,Potency,[18],> 46 µM and > 20.6 µM
same,Potency,[19],> 46 µM and > 20.6 µM
same,outcome,[10],inactive
C[C@H]1[C@H](NC(=O)/C(=N/OC(C)(C)C(=O)O)c2csc(N)n2)C(=O)N1S(=O)(=O)O (stereo in doubt),"activity change, negative = inhibition",[1]; at 17.2 µM (top of the series),1.44%
same,Potency,[2],inactive
same,"activity change, negative = inhibition",[9]; at 17.2 µM (top of the series),3.56%
same,"activity, negative = inhibition",[17]; at 17.2 µM (top of the series),8.78%
same,Potency,[18],> 20.6 µM
same,Potency,[19],> 20.6 µM
same,outcome,[10],inactive
CC(C)(C)CC(C)(C)c1ccc(OCCOCC[N+](C)(C)Cc2ccccc2)cc1,"activity change, negative = inhibition",[1]; at 17.2 µM (top of the series),-12.6%
same,Potency,[3],52.9 µM (active)
same,Potency,[4],26.8 µM (active)
same,Potency,[6],57.8 µM (active)
same,"activity, negative = inhibition",[17]; at 17.2 µM (top of the series),-2.12%
same,outcome,[10],inactive
same,Potency,[11],5.01 µM (active)
same,"activity change, negative = cytotoxicity",[12],-129% (active)
same,Potency,[13],50.1 µM (active)
same,Potency,[14],inactive
same,"activity change, negative = cytotoxicity",[16],-90% (active)
CN1CCC[C@@H]1c1cccnc1,"activity change, negative = inhibition",[1]; at 38 µM (top of the series),12.2%
same,"activity change, negative = inhibition",[9]; at 38 µM (top of the series),-1.61%
same,"activity, negative = inhibition",[17]; at 38 µM (top of the series),-4.46%
CCn1cc(C(=O)O)c(=O)c2cnc(N3CCCC3)nc21,"activity change, negative = inhibition",[1]; at 17.2 µM (top of the series),5.94%
same,"activity change, negative = inhibition",[9]; at 17.2 µM (top of the series),5.83%
same,"activity, negative = inhibition",[17]; at 17.2 µM (top of the series),2.28%
same,Potency,[18],> 20.6 µM
same,Potency,[19],> 20.6 µM
same,outcome,[10],inactive
C[C@@H]1C[C@H]2[C@@H]3CCC4=CC(=O)C=C[C@]4(C)[C@@]3(F)[C@@H](O)C[C@]2(C)[C@H]1C(=O)CO,"activity change, negative = inhibition",[1]; at 17.2 µM (top of the series),0.15%
same,"activity change, negative = inhibition",[9]; at 17.2 µM (top of the series),-16.3%
same,"activity, negative = inhibition",[17]; at 17.2 µM (top of the series),1.17%
same,Potency,[18],> 20.6 µM
CCCCOc1ccc(C(=O)CCN2CCCCC2)cc1,"activity change, negative = inhibition",[1]; at 17.2 µM (top of the series),18.2% and 12.3%
same,Potency,[2],3.16 µM (active)
same,"activity, negative = inhibition",[17]; at 17.2 µM (top of the series),-25% and -28.6%
same,Potency,[18],> 20.6 µM
same,Potency,[19],> 20.6 µM
same,outcome,[10],inactive
CC(=O)OCC(=O)[C@@]1(O)CC[C@H]2[C@@H]3CCC4=CC(=O)C=C[C@]4(C)[C@H]3[C@@H](O)C[C@@]21C,"activity change, negative = inhibition",[1]; at 17.2 µM (top of the series),11.9%
same,"activity change, negative = inhibition",[9]; at 17.2 µM (top of the series),-6.54%
same,"activity, negative = inhibition",[17]; at 17.2 µM (top of the series),-3.24%
